# Most compounds without a hit are left out; they make up all but 0.95% or so of the library.
# Giardia FBPA inh-1 = inhibitors of Giardia lamblia fructose-1,6-bisphosphate aldolase; purified Giardia FBPA; Potency, µM (doses to about 59.6 µM), for the others: top-dose activity, negative = inhibition, hits mostly inhibitors; actives 0.71% (n = 290,000); AID 2451; also: nearly all actives have a fitted effect of over 55% in size
# Target sequence (A8B2U2 whole entry, looked up): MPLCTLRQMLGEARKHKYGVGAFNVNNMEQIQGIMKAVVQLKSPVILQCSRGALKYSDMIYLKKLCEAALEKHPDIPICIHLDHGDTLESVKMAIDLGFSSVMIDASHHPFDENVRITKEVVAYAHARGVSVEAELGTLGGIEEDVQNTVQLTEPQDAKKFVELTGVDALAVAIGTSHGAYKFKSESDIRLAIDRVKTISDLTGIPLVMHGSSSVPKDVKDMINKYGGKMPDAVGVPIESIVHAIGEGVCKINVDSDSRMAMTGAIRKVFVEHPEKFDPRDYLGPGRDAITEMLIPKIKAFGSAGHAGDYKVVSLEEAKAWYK
#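 40 nM FBPA preincubated 10 min at RT with compound (up to 57.5 uM final), then substrate plus GAPDH/TPI/NAD/arsenate coupling and diaphorase/resazurin added. Fluorescence read after 20 min at RT, 525/598 nm.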
# TbPYK inhibitor = T. brucei pyruvate kinase inhibition | Q57TT1 | TbPYK enzyme, Kinase-Glo Plus ATP luminescence, 45 min | Potency, µM (titrated, usually from 76.8 µM), without a hit: at the highest dose activity, negative = inhibition, hits mostly inhibitors | actives 0.12% (n = 410,000) | AID 624173; also: nearly all actives have a fitted effect of over 50% in size
#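 Luminescence from Kinase-Glo Plus, added after a 45-minute room-temperature reaction, served as the end-point read-out. The enzyme and substrate were preincubated with compound before ADP (130 uM final) initiated turnover. Concentration-effect curves came from normalized qHTS data.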
# RE007 growth inh = less growth of the S. pombe RE007 Vpr strain; S. pombe RE007 Vpr strain, BacTiter-Glo ATP luminescence, 24 h; Potency, µM (highest dose often 92.2 µM), without a hit: top-dose activity change, negative = less growth, most hits filed as inhibitors; actives 0.21% (n = 360,000); AID 651644; active = well fitted falling curve with a large enough effect; inconclusive = small, poorly fitted or top-dose-only effect; inactive = no such curve, though single readings can be large or run the other way; also: nearly all actives have a fitted effect of over 50% in size
#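 Fission yeast RE007 carrying one integrated HIV-1 vpr copy, seeded at OD 0.01 in PMG+AL medium with 23 nL pinned compound. Grown 24 h at 30 degrees; viability read by BacTiter-Glo luminescence after 5 min.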
# LmPK inhibitor = inhibitors of Leishmania mexicana pyruvate kinase. Q27686. purified LmPK, Kinase-Glo ATP luminescence, 1 h. Potency, µM (titrated, usually from 57.5 µM), without a hit: top-dose activity change, negative = inhibition, hits mostly inhibitors. actives 0.37% (n = 290,000). AID 1721
#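 0.1 nM LmPK, 0.5 mM PEP, 0.1 mM ADP; 50 mM imidazole pH 7.2, 7 mM MgCl2, 50 mM KCl; 1 h RT. Kinase-Glo luminescence readout, normalized to no-enzyme (full inhibition) and uninhibited wells.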
# Giardia growth = inhibitors of Giardia lamblia growth | shares compounds with Giardia FBPA inh-1 | actives 5% (n = 1,500) | Potency, µM (series often up to 57.5 µM), for inactives: at the top dose activity change, negative = inhibition, most hits filed as inhibitors | Giardia lamblia trophozoite growth inhibition;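 also: trophozoites exposed to compound for 48 h at 37 °C; nearly all actives have a fitted effect of over 70% in size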
# Mammalian tox = mammalian cytotoxicity of Giardia aldolase inhibitor hits. shares compounds with Giardia FBPA inh-1. actives 4% (n = 1,500). mammalian cell viability counter-screen, qHTS. AID 2786. Potency, µM (highest dose often 57.5 µM), without a hit: at the highest dose viability change, negative = toxicity, most hits filed as inhibitors;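 also: Chinese hamster ovary cells used as mammalian cytotoxicity surrogate; viability measured as cellular ATP by luminescence; compound exposure lasted 48 h before reading; nearly all actives have a fitted effect of over 60% in size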
# Giardia FBPA inh-2 = confirmation of Giardia fructose-bisphosphate aldolase inhibitors. shares compounds with Giardia FBPA inh-1. purified Giardia aldolase enzyme activity, qHTS. Potency, µM (titrated, usually from 57.5 µM), without a hit: top-dose activity change, negative = inhibition, usual class: inhibitors. actives 5% (n = 1,500). AID 2787; also: nearly all actives have a fitted effect of over 45% in size
# Rabbit FBPA inh = selectivity test for Giardia aldolase inhibitors: rabbit aldolase; shares compounds with Giardia FBPA inh-1; Rabbit muscle FBPA enzyme inhibition, selectivity counter-screen; Potency, µM (top dose mostly 57.5 µM), for inactives: at the highest dose activity, negative = inhibition, usual class: inhibitors; actives 4% (n = 1,500); AID 2794; also: nearly all actives have a fitted effect of over 60% in size
# Target sequence (P00883 whole entry, looked up): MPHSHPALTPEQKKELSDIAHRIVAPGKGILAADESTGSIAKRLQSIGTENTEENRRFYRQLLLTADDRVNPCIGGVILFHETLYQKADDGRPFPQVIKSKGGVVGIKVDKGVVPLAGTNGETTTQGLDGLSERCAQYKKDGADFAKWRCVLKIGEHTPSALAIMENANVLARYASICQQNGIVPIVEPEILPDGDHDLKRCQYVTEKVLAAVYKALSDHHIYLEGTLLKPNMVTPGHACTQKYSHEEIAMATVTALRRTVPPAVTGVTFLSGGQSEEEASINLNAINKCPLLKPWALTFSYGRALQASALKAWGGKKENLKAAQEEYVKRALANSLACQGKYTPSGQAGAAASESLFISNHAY
# GAPDH coupling = counter-screen for Giardia aldolase inhibitors: GAPDH coupling enzyme; shares compounds with Giardia FBPA inh-1; GAPDH coupling enzyme counterscreen, biochemical, qHTS; Potency, µM (doses to about 57.5 µM), without a hit: at the top dose activity change, negative = inhibition, most hits filed as inhibitors; actives 6% (n = 1,500); also: nearly all actives have a fitted effect of over 55% in size
# Numbers without * were called inactive; ? = inconclusive; · = not tested or not shown; [ ] = dose if it differs, or a comment. Unless noted, calls follow the shape of the dose curve; as a rule, active = well fitted curve in the direction sought with a large enough effect; inconclusive = small, poorly fitted or top-dose-only effect, or another doubt; inactive = no such curve, though single readings can be large; an effect the other way counts as inactive or inconclusive. % is scaled to controls: 0 for no effect and ±100 for the full control effect; potency is read from the fitted curve at half-maximal effect.
SMILES,Giardia FBPA inh-1,TbPYK inhibitor,RE007 growth inh,LmPK inhibitor,Giardia growth,Mammalian tox,Giardia FBPA inh-2,Rabbit FBPA inh,GAPDH coupling
Cc1ccc(C2/C(=C(/O)c3ccccc3)C(=O)C(=O)N2CCN2CCOCC2)o1 (stereo unspecified),-15%,-12%,-8%,-2%,·,·,·,·,·
CCCn1c(-c2ccc(F)cc2)nc2c(N3CCN(Cc4nc(OC)cc(OC)n4)CC3)nc(C)nc21,-10%,·,·,·,·,·,·,·,·
Cc1ccccc1C(=O)NC(=S)Nc1ncccn1,4.5µM*,-1%,18%,5%,-15%[38.3 µM],-24%,-19%,-14%,-11%
NNC(=S)NCc1ccco1,18µM*,-21%,-10%,2%,-5%[10.4 µM],0%,2%,13%,4%
O=C(N/N=C/c1ccncc1)c1cccc(S(=O)(=O)N2CCCC2)c1,·,1%,?,·,·,·,·,·,·
Cc1nc(SCC(=O)c2ccccc2)n[nH]1,13µM*,6%,-7%,9%,11%,-11%,5%,10%,3%
CCCOC(=O)c1ccc(N)cc1,·,2%,·,·,·,·,·,·,·
Cc1ccc(NC(=S)N2CCC(c3ccc(C)cc3)C2)cc1 (stereo unspecified),16µM*,?,-5%,9%,-3%[10.4 µM],-15%,11%,7%,18%
CCOc1cc(C(=O)Nc2cc(C)ccn2)cc(OCC)c1OCC,20%,2%,-20%,4%,·,·,·,·,·
CSc1ccc(CN(C)CCc2ccccn2)cc1,14µM*,9%,-5%,-7%,-9%[10.4 µM],3%,1%,0%,5%
Cc1nc(C(=O)NNC(=O)c2ccc(Cl)cc2)cs1,18µM*,-1%,-16%,-6%,?,-26%,1%,6%,8%
CCOC(=O)c1c(O)c(O)c(C(=O)OCC)n1-c1ccccc1,20µM*,-10%,-12%,1%,19%,-7%,-16%,-27%,-18%
CC(=O)Nc1cccc(/C(C)=N/NC(N)=S)c1,18µM*,-11%,19%,-4%,14%,-20%,7%,3%,7%
COc1cc(CN2CCN(Cc3ccco3)CC2)cc(OC)c1,14µM*,23%,2%,2%,?,-8%,4%,8%,0%
O=C(NC(=S)Nc1cccnc1Cl)c1ccc(Cl)cc1,13µM*,-2%,?,0%,-21%,-5%,2%,4%,-1%
Cc1cc(C)n(CC(=O)O)c(=O)c1[N+](=O)[O-],7.9µM*,-11%,18%,0%,-25%,19%,-9%,-4%,5%
[NH-]c1ncnc2c1N=C[N+]2=CC=CCO,8.9µM*,-4%,·,2%,-10%[38.3 µM],8%,2%,6%,11%
S=C(Nc1ccccc1)Nc1ccccn1,·,-3%,-13%,·,·,·,·,·,·
COCCNC(=O)C1(C(F)(F)F)C/C(=C\CCO)CCCO1 (stereo unspecified),5%,·,·,·,·,·,·,·,·
CC(C)(C)OC(=O)C1=NOC2(C=CC(=O)C=C2)C1,0%,·,·,·,·,·,·,·,·
COc1cc2nccc(Oc3ccc(NC(=O)Nc4ccc(F)cc4F)c(F)c3)c2cc1OC,-1%,·,·,·,·,·,·,·,·
CCCc1cc(=O)n2[nH]c(NC(=O)c3ccco3)nc2n1,16µM*,-7%,17%,-1%,?,13%,-8%,-4%,-5%
NC(=S)N/N=C1\c2ccccc2-c2c(C(=O)O)cccc21,4µM*,4%,-17%,-20%,4%[10.4 µM],2%,6%,3%,11%
COc1cc(Cl)c(C)cc1NC(=S)NN,20µM*,-16%,-11%,5%,?,1%,3%,3%,8%
COc1ccccc1-n1c(-c2cc(-c3ccc(F)cc3)n[nH]2)n[nH]c1=S,2%,?,8%,-28%,·,·,·,·,·
SMILES,Giardia FBPA inh-1,TbPYK inhibitor,RE007 growth inh,LmPK inhibitor,Giardia growth,Mammalian tox,Giardia FBPA inh-2,Rabbit FBPA inh,GAPDH coupling
Cc1cnc(C(=O)Nc2nccs2)cn1,20µM*,-14%,-13%,-22%,-9%,18%,3%,2%,11%
CCOC(=O)Cn1cccc1-c1nc(-c2ccc(OC)cc2)c(-c2ccc(OC)cc2)s1,·,4%,·,·,·,·,·,·,·
C(=C1NCCN1)c1cccc2ccccc12,·,5%,·,·,·,·,·,·,·
Cn1c(=O)c2[nH]c(N/N=C(/C#N)C(N)=O)nc2n(C)c1=O,20µM*,-2%,-6%,-7%,34%,-5%,5%,2%,-2%
Cc1cnn(C(=S)NCc2ccco2)c1,16µM*,-2%,-12%,0%,-3%[10.4 µM],3%,-6%,4%,11%
CCN(CC)C(=S)NC(=O)c1cc(OC)c(OC)c(OC)c1,18µM*,-17%,10%,0%,8%,-5%,0%,6%,2%
Cc1c(C(=O)O)cccc1-c1ccc(/C=C2/NC(=O)N(c3ccccc3)C2=O)o1,-13%,7%,-17%,-5%,·,·,·,·,·
O=C1CSC(=S)N1,7.9µM*,-5%,-4%[18.4 µM],-2%,-7%[38.3 µM],-7%,1%,12%,11%

# Screens from PubChem.
